Assay results as given in ChEMBL document CHEMBL4513216, “Probing the Open Global Health Chemical Diversity Library for Multistage-Active Starting Points for Next-Generation Antimalarials” (ACS Infect Dis, 2020).
The whole screen tested about 69,000 compounds, of which about 8,600 (12%) showed an effect of 50% or more. For the sample, strong results were picked, then their nearest neighbours and some compounds at random.

What follows are compounds tested on Plasmodium berghei (assay: Screen against P. berghei liver stage (PbLuc), transformed with Luciferase, at 10uM). Conditions: tested at 10 uM.
Format: functional, HepG2

Which INHIBITION does the source give for `O=C1NCCN1C1CCCN(Cc2coc(-c3cccs3)n2)C1` (configuration not stated) here?
Its INHIBITION is 33.3%.

For `COc1ccc(-c2cn(CCn3c(C)cc(C)nc3=O)nn2)cn1`, which INHIBITION is on record?
The INHIBITION was 51.4%.

`CCS(=O)(=O)N1CC[C@H]2C(=O)N(Cc3cccnc3)CCO[C@H]2C1` was tested. Which INHIBITION did it give?
Its INHIBITION is -7.38%.

Which INHIBITION does the source give for `Oc1cc(CN2CCC(O)(Cn3ccnc3)CC2)nc2c(Cl)cccc12` here?
Its INHIBITION is 27.6%.

For `O=S(=O)(C1CC1)N1CCC2(CN(c3ncccn3)C2)C1`, which INHIBITION is on record?
Its INHIBITION is 54.8%.

Which INHIBITION does the source give for `O=C(Cn1nc(C(F)(F)F)c(Cl)c1C1CC1)NN1CCOCC1` here?
The INHIBITION was -3.11%.

Which INHIBITION does the source give for `O=C(c1c[nH]nn1)N1CCN(C(c2ccccc2)C(F)(F)F)CC1` (configuration not stated) here?
The INHIBITION was -10.9%.

For `CSCCC(=O)N1CCc2c(ncnc2N2CCOCC2)C1`, which INHIBITION is on record?
The INHIBITION was -103%.

For `OC1CCCN(Cc2ccc(F)c3cccnc23)C1` (configuration not stated), which INHIBITION is on record?
Its INHIBITION is 54.4%.

For `CN1CC2(CCN(C(=O)c3cc(-n4cccn4)ccc3Cl)CC2)OC1=O`, which INHIBITION is on record?
Its INHIBITION is 14.5%.

Which INHIBITION does the source give for `NS(=O)(=O)CCCNC(=O)C1(c2cccc(Cl)c2)CC1` here?
Its INHIBITION is 11.8%.

How did the INHIBITION turn out when `c1cncc(CN2Cc3nccn3CC(Cn3cncn3)C2)c1` (configuration not stated) was run?
The INHIBITION was 5.41%.

For `CCOC(=O)C1(CCOC)CCN(Cc2nccn2CC)CC1`, which INHIBITION is on record?
The INHIBITION was 28.7%.

With `CN(Cc1ccc(Cl)s1)C(=O)c1ccccc1OCC(N)=O` as the compound, how does the INHIBITION read?
The INHIBITION was -93.8%.

Which INHIBITION does the source give for `OC1(CN2CCC(Cc3ncccn3)CC2)CCCCC1` here?
Its INHIBITION is 14.6%.

For `CN(CC(F)(F)F)C(=O)Cn1cc(NC(=O)C(C)(C)C)cn1`, which INHIBITION is on record?
The INHIBITION was -0.551%.

For `O=C1[C@@H]2CN(c3ncc(Cl)cc3F)C[C@]2(C(=O)O)CN1CC1CC1`, which INHIBITION is on record?
The INHIBITION was -5.19%.

How did the INHIBITION turn out when `COc1ccc(-n2ccc(C(=O)NCCN3CCC(C)CC3)n2)cc1` was run?
The INHIBITION was 38.8%.

With `NC(=O)Cn1ccc(O)c(Cc2ccc(Cl)cc2Cl)c1=O` as the compound, how does the INHIBITION read?
The INHIBITION was 71.9%.

With `OC1CN(Cc2cccc(N3CCOCC3)c2)Cc2ccccc21` (configuration not stated) as the compound, how does the INHIBITION read?
Its INHIBITION is 28.7%.

`Cc1oncc1C(=O)N1CCC2(CCN(Cc3cccnc3)C2=O)C1` (configuration not stated) was tested. Which INHIBITION did it give?
Its INHIBITION is 5.41%.

Which INHIBITION does the source give for `COCCC(=O)N1CCC2(CN(Cc3ccc(OC)c(F)c3)C2)C1` here?
The INHIBITION was -44.8%.

For `CN(Cc1cnn(-c2ccccc2)n1)C1CCCN(c2cccnn2)C1` (configuration not stated), which INHIBITION is on record?
Its INHIBITION is -19.4%.

`COCCN(C)C[C@@H]1CN(C(=O)c2ccc(C)c(Cl)c2)C[C@@H]1CO` was tested. Which INHIBITION did it give?
Its INHIBITION is 13.1%.

`Cc1noc(C)c1CN(C)C(=O)c1ccc(O)nc1` was tested. Which INHIBITION did it give?
Its INHIBITION is 25.1%.

With `Cc1occc1C(=O)N1C[C@@H]2OCCN(C(C)C)[C@@H]2C1` as the compound, how does the INHIBITION read?
The INHIBITION was 15.9%.

For `O=C(C1CCOCC1)N1CCCC1c1cncc(CN2CCCC2)n1` (configuration not stated), which INHIBITION is on record?
The INHIBITION was 41.5%.

How did the INHIBITION turn out when `CNc1nc(C)c(C(=O)N2CCC(C(O)Cc3ccccc3)CC2)s1` (configuration not stated) was run?
Its INHIBITION is 61.2%.

Which INHIBITION does the source give for `Cc1noc(C2CCCN(C(=O)c3cc(Cl)cn3C)C2)n1` (configuration not stated) here?
The INHIBITION was 46.4%.

Which INHIBITION does the source give for `CCc1cc(CNC(=O)N2CCN(c3nc(C)c(C)s3)CC2)on1` here?
The INHIBITION was 32.4%.

With `Oc1ccccc1CN1CCC(n2cc(-c3ccc(F)cc3)nn2)CC1` as the compound, how does the INHIBITION read?
The INHIBITION was 55%.

`COc1ccc(-c2n[nH]cc2CN(C)Cc2nccn2C)c(F)c1` was tested. Which INHIBITION did it give?
Its INHIBITION is 51.5%.

How did the INHIBITION turn out when `COC(=O)C1CCN(C(=O)Cn2ccc(-c3ccsc3)n2)CC1` was run?
Its INHIBITION is -46.4%.

With `CCN1CC(C(=O)NCc2noc(Cc3ccccc3)n2)CCC1=O` (configuration not stated) as the compound, how does the INHIBITION read?
The INHIBITION was 17.6%.

With `Cc1[nH]nc2ncc(C(=O)N3CCN(CCC(C)C)CC3)cc12` as the compound, how does the INHIBITION read?
Its INHIBITION is 23.7%.

Which INHIBITION does the source give for `CCc1n[nH]c(C2CN(C(=O)Cc3cccs3)CCO2)n1` (configuration not stated) here?
Its INHIBITION is -33.7%.

Which INHIBITION does the source give for `CCOC(=O)Cc1csc(NC(=O)c2ccc(=O)[nH]n2)n1` here?
The INHIBITION was 18.4%.

`N#Cc1cnc2ccccc2c1N1CCC(C(=O)O)CC1` was tested. Which INHIBITION did it give?
Its INHIBITION is 35.7%.

How did the INHIBITION turn out when `CN(C(=O)c1cccc2[nH]ncc12)C1CCN(c2ccccn2)CC1` was run?
The INHIBITION was 59.7%.

`Cc1ccccc1Cc1nc(CSc2nnc(N)n2C2CC2)no1` was tested. Which INHIBITION did it give?
The INHIBITION was 67.8%.

Which INHIBITION does the source give for `O=C(O)c1cc(-c2ccoc2)cc(S(=O)(=O)NC2CC2)c1` here?
The INHIBITION was 27.6%.

With `CCc1[nH]c2c(CNc3cncc(C(=O)N(C)C)n3)cc(F)cc2c1C` as the compound, how does the INHIBITION read?
Its INHIBITION is 47.2%.

How did the INHIBITION turn out when `Cn1ncc2c(NC3CCC(N)CC3)nc(C(C)(C)C)nc21` (configuration not stated) was run?
Its INHIBITION is 40.5%.

With `CCN(C(=O)NCc1ccc(C)cc1OC)C(C)c1cccnc1` (configuration not stated) as the compound, how does the INHIBITION read?
Its INHIBITION is 29.8%.

`Cc1noc(C2CCCN(C(=O)c3cc(Cl)ccc3F)C2)n1` (configuration not stated) was tested. Which INHIBITION did it give?
The INHIBITION was -49.5%.

With `COc1ccc(C)cc1C(C)NCc1cnnn1C` (configuration not stated) as the compound, how does the INHIBITION read?
The INHIBITION was 0.818%.

How did the INHIBITION turn out when `CCN1CCN(C(C)(C)CNc2nc(C)cc(C3CCC3)n2)CC1` was run?
The INHIBITION was 9.52%.

For `COCCN1CCC(CNC(=O)C2(c3ccc(Br)cc3)CCCC2)C1` (configuration not stated), which INHIBITION is on record?
Its INHIBITION is 52.5%.

Which INHIBITION does the source give for `O=C(c1cccc(-c2ncc[nH]2)c1)N1CC[C@H](CO)[C@@H](O)C1` here?
Its INHIBITION is -12.1%.

With `Cc1nccn1Cc1nnc(C2CCN(c3ccncc3F)CC2)n1C` as the compound, how does the INHIBITION read?
The INHIBITION was -21.9%.

For `Oc1ccc(CCC2CCCCN2Cc2noc(C3CC3)n2)cc1` (configuration not stated), which INHIBITION is on record?
The INHIBITION was 26.5%.

For `Fc1ccc(CN2CCC3(CC2)CC(c2cccnc2)CO3)cc1` (configuration not stated), which INHIBITION is on record?
The INHIBITION was 15.4%.

How did the INHIBITION turn out when `Cc1cccc2c1C(=O)NC(c1cnc(C3CCC3)s1)N2` (configuration not stated) was run?
Its INHIBITION is -91.5%.

How did the INHIBITION turn out when `O=C(CC1[C@H]2CN(C(=O)CO)C[C@@H]12)Nc1cccnc1` (some centres not stated) was run?
The INHIBITION was 42.6%.

How did the INHIBITION turn out when `CC(C)c1nnc2ccc(N3CCC(C(=O)O)CC3)nn12` was run?
The INHIBITION was -9.3%.

Which INHIBITION does the source give for `OC1CN(c2nc3c(C(F)(F)F)cccc3s2)C1` here?
The INHIBITION was -40%.

For `CC(NCC1(N(C)C)CCOCC1)c1ccc(SC(F)F)cc1` (configuration not stated), which INHIBITION is on record?
The INHIBITION was 40.5%.

How did the INHIBITION turn out when `CCc1cc(=O)n(CC(=O)N2CCCC2)c(-c2cccc(F)c2)n1` was run?
The INHIBITION was 46.6%.

How did the INHIBITION turn out when `COc1ccc2c(c1)C(=O)NC1(CC2)CCN(Cc2ccccn2)C1` (configuration not stated) was run?
The INHIBITION was 17.9%.

For `COc1ccc(-n2cccn2)cc1S(=O)(=O)N1C[C@H](C2CC2)[C@@H](N)C1`, which INHIBITION is on record?
The INHIBITION was 12.8%.

`CN(Cc1nnc2n1CCC2)C(=O)c1ccc2c(c1)OCCCO2` was tested. Which INHIBITION did it give?
Its INHIBITION is 26.4%.

Which INHIBITION does the source give for `O=C(NCc1ccc(Cl)s1)NCc1nnc2n1CCCCC2` here?
Its INHIBITION is -10.6%.

With `OCCn1cc(CN2CCN(CCOc3cccc(F)c3)CC2)cn1` as the compound, how does the INHIBITION read?
The INHIBITION was 33.95%.

Which INHIBITION does the source give for `COC(=O)CNC(=O)C12CCC(=O)N1c1cc(Cl)ccc1S2` (configuration not stated) here?
Its INHIBITION is 15.9%.

With `Cc1cnc(C2(C)CCN(Cc3cscn3)CC2)s1` as the compound, how does the INHIBITION read?
The INHIBITION was -6.92%.

`CN(C)C(=O)CN1CCCC1c1cccc(Cc2ccccc2F)n1` (configuration not stated) was tested. Which INHIBITION did it give?
The INHIBITION was 42.6%.

`O=C(N1CCC(Oc2ccncc2)C1)C1(c2cccc(F)c2)CC1` (configuration not stated) was tested. Which INHIBITION did it give?
The INHIBITION was 25.1%.
